Screens from PubChem BioAssay.
Only a selection was taken, and hits are over-represented in it overall.
Pf Dd2 inh – inhibitors of Plasmodium falciparum Dd2 growth; P. falciparum Dd2 growth, SYBR Green, 72 h; Potency, µM (series often up to 28.9 µM), without a hit: at the top dose activity, negative = inhibition, usual class: inhibitors; 120,000 tested, 4.3% active; AID 1347417; active means well fitted inhibition curve with a large enough effect;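 further: plate controls were DMSO vehicle for no effect and reference drug for full effect; nearly all actives have a fitted effect of over 65% in size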
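Infected erythrocytes (Dd2, 0.3% parasitemia, 2.5% hematocrit final) are added to compound in RPMI-1640/Albumax II medium, grown 72 h at 37C in low oxygen, then lysed with saponin/Triton-X containing SYBR Green and read by fluorescence.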
Starred values were filed as active, the others as inactive; i = inactive; [ ] = dose if it differs, or a comment. Potency means the concentration at half of the fitted maximal effect.

SMILES	Pf Dd2 inh
COC(=O)c1ccc(N2C[C@H]3OC(=O)N(Cc4ccccc4OC)[C@H]3C2)nc1	-6%
COc1cc(OC)cc(C(=O)N2CCN(c3cc(-c4ccc(Cl)cc4)[nH]n3)CC2)c1	-14%
O=C(C1CC1)N1CCc2cc(Br)cc(S(=O)(=O)N3CCN(c4cccc(Cl)c4)CC3)c21	-7%
CCc1ccccc1NC(=O)CSc1nc2n[nH]c(C)c2c(=N)n1-c1cccc(C)c1	-10%
CCc1ccc(S(=O)(=O)c2nnn3c2nc(Nc2ccc(F)cc2)c2cc(Cl)ccc23)cc1	1.3µM*
CC1=C[C@@H](CNCCN(C)C)[C@H](C(C)C)C[C@H]1Cc1nnc(-c2ccc(C)cc2)o1	2.2µM*
Cc1ccc2c(c1)c(=O)c(C(=O)c1ccncc1)cn2CC(=O)Nc1ccccc1Cl	i
CC(C)NC(=O)N1CCCC(c2nc(-c3cccnc3)no2)CCNC(=O)CC1 (configuration not stated)	-4%
O=C(NC1CCCCC1)C1c2ccccc2C(=O)N(Cc2ccccc2)C12CCCC2 (configuration not stated)	-1%
O=C(Nc1nc2n(n1)C(c1ccc(F)cc1)C=C(c1ccc(Cl)cc1)N2)c1ccc([N+](=O)[O-])cc1 (configuration not stated)	4µM*
Cn1cnc(C(=O)N2CCC(N3C(=O)C(OCC4CC4)C34CCOCC4)CC2)c1 (configuration not stated)	1%
CS(=O)(=O)N1CCCCCCNC(=O)[C@@H]2C[C@@H](c3nc(-c4cccnc4)no3)C[C@@H]21	i
O=C(c1ccc(C(F)(F)F)cc1)N1CCC(c2nn(-c3ccccc3)c(=O)[nH]2)CC1	i
CCNC(=O)N[C@@H]1C=C[C@@H](c2c(C)nn(-c3ccc(C(F)(F)F)cc3)c2C)C1	4.5µM*
Cc1cccc(OCC(=O)N2C[C@@H](CO)[C@H](c3nc(C4CC4)no3)C2)c1	-21%
COc1ccccc1N1CCN(C(=O)CN2C(=O)C(c3ccccc3)=NC23CCCC3)CC1	i
COCCN1C(=O)CC[C@]2(C(=O)NCc3ccco3)CCCC[C@@H]12	-23%
CC1=C(C(=O)Nc2ccc(C)cc2C)C(c2ccc(Cl)cc2)n2nc(C(=O)OC(C)C)nc2N1 (configuration not stated)	-5%
C=CCc1ccccc1OCC(O)CN1CCN(c2ccccc2)CC1 (configuration not stated)	-20%
O=C(CC1CNCCO1)NCc1nc(-c2cccc(F)c2)c(-c2ccccn2)[nH]1 (configuration not stated)	-14%
COC(=O)[C@@H]1Cc2c([nH]c3ccccc23)[C@@H]2C[C@@H](NCCNC(C)=O)C[C@@H](c3ccc(F)c(F)c3)N12	0%
COc1cc(CN2CCC3(CC2)[C@H](O)C[C@@H]3OCCN)cc(OC)c1	-3%
COC[C@@H]1[C@H](C(=O)NCCCc2ccccc2)CCC(=O)N1C	10%
CCc1cccc(NC(=O)CN2C(=O)NC(c3ccc(C)cc3)C3=C2COC3=O)c1 (configuration not stated)	-15%
CN(C)C[C@@H]1CN(Cc2ccncc2)C[C@H]1NC(=O)c1cccc(C#N)c1	9%
SMILES	Pf Dd2 inh
Cc1nccn1Cc1nnc(C2CCCN(S(=O)(=O)C3CC3)C2)n1C (configuration not stated)	-14%
CCN(CC)C(=O)[C@@H]1CCC[C@@H](NC(=O)c2ccc3c(c2)OCO3)CN(C)C(=O)C1	34%[44.1 µM]
CCCCNC(=O)N1CC(C(=O)NCc2ccco2)CC(c2ccc(F)c(C)c2)C1 (configuration not stated)	i
CCC(=O)Nc1ccc(C2(C(=O)N3CCN(c4ccccc4)CC3)CCC2)cc1	-20%
CN1CCC(N2CC3(C2)C(=O)N(C)C(=O)[C@@H]2C[C@@H](O)CN23)CC1	15%[44.1 µM]
COc1ccc(C(=O)N2CCC3(CC2)OCC(C(=O)N2CCOCC2)N3C(=O)c2ccccc2)cc1 (configuration not stated)	11%
Cc1cc(C(=O)N[C@H]2CCOC[C@H]2C2CCOCC2)ccc1N1CCOCC1	-1%
CCC1CN(CCNC(=O)Cc2c(F)cc(F)cc2F)Cc2cc(OC)ccc2O1 (configuration not stated)	-19%
COc1cccc(C(=O)N2CCC(C(NC(=O)c3ccc(F)cc3)C(=O)N3CCCC3)CC2)c1 (configuration not stated)	i
COc1ccc(NC(=O)[C@@H]2C[C@H](c3ccc(F)cc3)N(Cc3csc(C)n3)C2)cn1	-21%[44.1 µM]
CNC(=O)c1noc(CN2CCCC(CCc3ccccc3C(F)(F)F)C2)n1 (configuration not stated)	-26%
CCS(=O)(=O)N1CCC(N2C(=O)C3(CCCC3)C2c2ccccc2)CC1 (configuration not stated)	i
CCCNC(=O)c1ccc2c(c1)N=C(CCC)c1ccccc1S2	i
CC1(c2ccccc2)N(Cc2ccccc2F)C(=O)OC12CCN(C(=O)c1cnccn1)CC2 (configuration not stated)	i
COCCOc1ccc(C(=O)N[C@@H]2CNCCC[C@H]2O)cc1	49%[44.1 µM]
O=c1c2c(CO)c(-c3ccccc3)nn2ccn1Cc1cccc(F)c1	i
COc1ccc(-c2cc3nc(C)c(CCC(=O)N4CCN(c5ccc(F)cc5)CC4)c(C)n3n2)c(OC)c1	10µM*
COc1cc(C(=O)NCCSc2c(C)[nH]c3ccccc23)cc(OC)c1OC	-21%
c1ccc(Cn2nc(Cn3cncn3)nc2C2CCCCn3nnnc32)cc1 (configuration not stated)	-9%
CN(C)c1nc2c(c(=O)[nH]1)CCN(Cc1ccc(Cl)cc1)CC2	-4%[5.79 µM]
Cc1ccc(NC(=O)C2CCN(c3nnc(C)c4c(C)n(-c5ccccc5)nc34)CC2)c(Cl)c1	41%
O=C(c1cccc(F)c1)N1CCCC(Nc2ccc(F)cc2)C1 (configuration not stated)	-5%
O=C(Nc1cccc(-c2ccc(N3CCOCC3)nn2)c1)Nc1ccc2c(c1)CCC2	i
COc1ccccc1-c1noc(CCCC(=O)N2CCc3nc[nH]c3C2)n1	0%
C[C@@]1(O)CCN(C(=O)CCCS(N)(=O)=O)C[C@@H]1Cc1ccccc1	16%
SMILES	Pf Dd2 inh
Cc1ccccc1Cn1c(SCc2ccc(C(=O)NCCc3ccccc3)cc2)nc2ccncc21	7.1µM*
Cc1cccc(NC(=O)c2c(NC(=O)C(F)(F)F)sc3c2CCCCC3)c1	4.5µM*
CC1=NOC2(CCN(Cc3ccc(C)cc3)CC2)C1	i
Cc1ccc(C(=O)Nc2nc3ccc(S(=O)(=O)N4CCCC4)cc3s2)cc1	5%
COc1ccc(C2(C(=O)N3CCCCCCN(C)C(=O)[C@@H]4CCC[C@@H]43)CC2)cc1	-17%
CCn1ccc(C(=O)N2CCC(N3C(=O)C(OCC4CC4)C34CCCCC4)CC2)n1 (configuration not stated)	-25%
COc1cccc(C(=O)N2CCC(N3C(=O)CCC3C(=O)NCc3ccccc3)CC2)c1C (configuration not stated)	-5%
CC(=O)N(C1CC1)C1CCOC2(CCN(C(=O)Nc3ccccc3)CC2)C1 (configuration not stated)	i
O=S(=O)(c1ccccc1)N1Cc2ccccc2CC2(CCN(Cc3cccnc3)C2)C1 (configuration not stated)	6.3µM*
Cc1cc(NC(=O)CCS(=O)(=O)c2cc3c4c(c2)CCN4C(=O)CC3)ccc1Br	15%
Cn1c(=O)c2c(-c3ccc(Cl)cc3)n(Cc3ccc(Cl)cc3)cc2n(C)c1=O	11µM*
COc1ccc(CN2CCC(N3CCNC3=O)CC2)cc1	4%[44.1 µM]
COC1CN(c2cccc(F)c2)C12CCN(C(=O)NC1CCCCC1)CC2 (configuration not stated)	6.3µM*
CCCCOc1cccc(C(=O)N(Cc2cccs2)c2ccc(OC)cc2)c1	0.32µM*
CCOc1ccc(C(=O)c2cn(Cc3ccccc3OC)c3cc4c(cc3c2=O)OCCO4)cc1	-13%
CC(C)(C)CC(=O)N1CCC2(CC1)N(c1ccccc1)C(=O)CS2(=O)=O	-13%
CCN(CC)c1cc(CCC(=O)NCCN2CCCCCC2)ccn1	3.5µM*
Cc1ccc(-c2noc([C@@H]3Cc4nc[nH]c4CN3C(=O)COCC(=O)O)n2)cc1	11%[44.1 µM]
